The record followed here is PubChem BioAssay (EPA / NIEHS).

The source made the active and inactive calls. How the source made its calls: active means hit-call score of the fitted dose curve at least 0.9, where 1 is the maximum; inactive means score below 0.9.

The nature of the assay: APR_HepG2_MitoticArrest_1hr: Apredica 1-hour HepG2 Assay for Mitotic Arrest (AID 2282672). The following applies: high-content imaging, actives raise or lower the signal. How it is done: APR_HepG2_1hr is a cell-based, multiplexed-readout assay that uses HepG2, a human liver cell line, with measurements taken at 1 hour after chemical dosing in a 384-well plate.APR_HepG2_MitoticArrest_1hr is one of 10 assay component(s) measured or calculated from the APR_HepG2_1hr assay. It is designed to make measurements of cell phenotype, a form of morphology reporter, as detected with fluorescence intensity signals by HCS Fluorescent Imaging technology.Data from the assay component APR_HepG2_MitoticArrest_1hr was analyzed into 1 assay endpoint. This assay endpoint, APR_HepG2_MitoticArrest_1hr, was analyzed with bidirectional fitting relative to DMSO as the negative control and baseline of activity. Using a type of morphology reporter, measures of protein for gain or loss-of-signal activity can be used to understand the signaling at the pathway-level as they relate to the gene . Furthermore, this assay endpoint can be referred to as a primary readout, because this assay has produced multiple assay endpoints where this one serves a signaling function. To generalize the intended target to other relatable targets, this assay endpoint is annotated to the cell cycle intended target family, where the subfamily is arrest.
Cells were treated with dimethyl sulfoxide (DMSO) as a solvent control at a final concentration of 0.5% v/v or with compounds in DMSO with a resulting final DMSO concentration of 0.5% v/v. Compound treatment was done at concentrations of 0.39, 0.78, 1.56, 3.12, 6.24, 12.5, 25, 50, 100, and 200 uM in duplicate on each plate. Cells were treated with compounds for 1, 24, or 72 hr. Carbonyl […] m-chloro-phenylhydrazone (CCCP) and taxol were used as positive controls for mitochondrial function and cytoskeletal stability, respectively; DMSO served as the negative control for this experiment. Cells were fixed by the direct addition of 50 uL formaldehyde in Hank's Balanced Salt Solution (HBSS) to a final concentration of 3.7%. After incubation in the fixation medium for 30 min at room temperature (293-298 K), cells were rinsed twice with HBSS and treated with cell permeabilization buffer (16 uL of 0.5% Triton X-100) for 10 min at room temperature (293-298 K) before labeling. For mitochondrial membrane potential and mitochondrial measurements, pre-fixed cells were incubated with 50 uL of MitoTracker Red CMXRos (Invitrogen) at a concentration of 250 nM for 30 min before fixation. In the remaining cases, post-fixed cells were labeled by incubation with a multiplexed mixture of primary antibodies in HBSS for 60 min at room temperature (293-298 K) to detect immunoreactivity of c-Jun (1:500), phospho-histone H3 (1:100), phospho-histone H2A.x (1:200), p53 (1:400), alpha-tubulin (1:200) and Hoechst 33342 (2 ug/mL). Cells were labeled for multiplexed imaging on two separate plates: a) Hoechst 33342, MitoTracker Red, phospho-histone H3, and alpha-tubulin, and b) Hoechst 33342, phospho-histone H2A.x, and c-Jun. A final rinse with HBSS (50 uL) was performed before analysis. The primary and secondary antibodies for the proteins were phospho-histone H3 (rabbit anti-phospho-histone H3 and FITC-donkey anti-rabbit IgG), phospho-histone H2A.x (mouse anti-phospho-histone H2A.x and FITC-donkey anti-mouse IgG), c-Jun (rabbit anti-phospho-c-Jun and Cy3-donkey anti-rabbit IgG), p53 (sheep anti-p53 and Cy5-donkey anti-sheep IgG), alpha-tubulin (mouse anti-alpha-tubulin and Cy5-donkey anti-mouse IgG). These antibodies are available as the CellCiphr HepG2 assay kit (Millipore).Digital images of each well were captured using a Cellomics ArrayScan VTI (Thermo Scientific Cellomics) (0.8 NA objective, 0.63x optical coupler, and XF-93 filter set) at 20x magnification. The images were acquired using the autofocus feature of the ArrayScan instrument, which entails the following steps. First, the camera focuses on channel 1 (Hoechst 33342), where nuclei are identified. Second, a Z offset of 1 um is used for capturing mitochondria (MitoTracker Red). […]
`C[C@H]1[C@H](c2ccc(Cl)cc2)SC(=O)N1C(=O)NC1CCCCC1`: the call was inactive.

Broadly, the AC50 is the midpoint of the concentration-response curve, whichever way the signal moves. `CC[C@H](C)[C@H]1O[C@]2(C=C[C@@H]1C)C[C@@H]1C[C@@H](C/C=C(\C)[C@@H](O[C@H]3C[C@H](OC)[C@@H](O[C@H]4C[C@H](OC)[C@@H](O)[C@H](C)O4)[C@H](C)O3)[C@@H](C)/C=C/C=C3\CO[C@@H]4[C@H](O)C(C)=C[C@@H](C(=O)O1)[C@]34O)O2` (tested in a mixture with another compound): the AC50 was 12.6 µM (active).

Take `O=[N+]([O-])/N=C1\NCCN1Cc1ccc(Cl)nc1`: the compound was classed as inactive.

For `OCCOc1ccccc1`, the outcome was inactive.

For `COP(=S)(OC)Oc1ccc(SC)c(C)c1`, the compound was called inactive.

`Oc1cc(Cl)ccc1Oc1ccc(Cl)cc1Cl`: the call was inactive.

As for `COC(=O)c1ccccc1S(=O)(=O)NC(=O)N(C)c1nc(C)nc(OC)n1`, the result was inactive.

Turning to `O=C(O)CCCOc1ccc(Cl)cc1Cl`, the call was inactive.

For the compound `CCC(C)(C)C(=O)OC1=C(c2ccc(Cl)cc2Cl)C(=O)OC12CCCCC2`, the result was inactive.

Turning to `CCOC1Oc2ccc(OS(C)(=O)=O)cc2C1(C)C` (stereo not given), the result was inactive.

In the case of `CCc1ccc(C(=O)NN(C(=O)c2cc(C)cc(C)c2)C(C)(C)C)cc1`, the outcome was inactive.

With `C#CCN1C(=O)COc2cc(F)c(N3C(=O)C4=C(CCCC4)C3=O)cc21`, the result was inactive.

In the case of `ClC1C(Cl)C(Cl)C(Cl)C(Cl)C1Cl` (stereo not given), the outcome was inactive.

For the compound `N#CN`, the compound was called inactive.

As to `CNC(=O)Oc1cccc(N=CN(C)C)c1`, the call was inactive.

As for `O=C(NC(=O)c1c(F)cccc1F)Nc1ccc(OC(F)(F)C(F)OC(F)(F)F)c(Cl)c1` (stereo not given), the call was inactive.

For the compound `CCOc1nc(NC)nc(NC(=O)NS(=O)(=O)c2ccccc2C(=O)OC)n1`, the compound was classed as inactive.

On to `CC(C)N(C(=O)COc1nnc(C(F)(F)F)s1)c1ccc(F)cc1`, for which the compound was called inactive.

With `CCCN(CCC)c1c([N+](=O)[O-])cc(C(F)(F)F)cc1[N+](=O)[O-]`, the outcome was inactive.

Turning to `CC(C)(C)C(O)C(Oc1ccc(Cl)cc1)n1cncn1` (stereo not given), the compound was classed as inactive.

As to `O=C1c2ccccc2C(=O)N1SC(Cl)(Cl)Cl`, the call was inactive.

As to `CCOCN(C(=O)CCl)c1c(C)cccc1CC`, the result was inactive.

Turning to `CC(C)OC(=O)Nc1cccc(Cl)c1`, the outcome was inactive.

For the compound `CCC(C)Nc1c([N+](=O)[O-])cc(C(C)(C)C)cc1[N+](=O)[O-]` (stereo not given), the compound was classed as inactive.

As for `CCS(=O)(=O)c1cccnc1S(=O)(=O)NC(=O)Nc1nc(OC)cc(OC)n1`, the compound was classed as inactive.

For the compound `COP(=O)(OC)OC=C(Cl)Cl`, the compound was classed as inactive.

Take `Cc1cc(C)nc(NC(=O)NS(=O)(=O)c2ccccc2C(=O)OC2COC2)n1`: the compound was classed as inactive.

On to `COC(=O)c1ccccc1CS(=O)(=O)NC(=O)Nc1nc(OC)cc(OC)n1`, for which the compound was called inactive.

`COc1cc(OC)nc(NC(=O)NS(=O)(=O)c2cc(NC=O)ccc2C(=O)N(C)C)n1`: the result was inactive.

Consider `[2H]C1([2H])[n+]2ccccc2-c2cccc[n+]2C1([2H])[2H]`, for which the call was inactive.

In the case of `CN1CSC(=S)N(C)C1`, the compound was classed as inactive.

`CCCN(CCOc1c(Cl)cc(Cl)cc1Cl)C(=O)n1ccnc1`: the call was inactive.

For `CC(C)(C)C(O)/C(=C\c1ccc(Cl)cc1Cl)n1cncn1` (stereo not given), the outcome was inactive.

For `Clc1ccccc1-c1nnc(-c2ccccc2Cl)nn1`, the compound was called inactive.

As to `CC1(c2ccc(Oc3ccccc3)cc2)OC(=O)N(Nc2ccccc2)C1=O` (stereo not given), the outcome was inactive.

For the compound `O=S(=O)(O)C(F)(F)C(F)(F)C(F)(F)C(F)(F)C(F)(F)C(F)(F)C(F)(F)C(F)(F)F`, the call was inactive.

For `CCN(CC)C(=O)SCc1ccc(Cl)cc1`, the result was inactive.

Regarding `CNC(=O)Oc1ccccc1OC(C)C`, the compound was classed as inactive.

Take `O=S1OCC2C(CO1)C1(Cl)C(Cl)=C(Cl)C2(Cl)C1(Cl)Cl` (stereo not given): the outcome was inactive.

On to `O=C(Nc1ccccc1)Nc1cnns1`, for which the compound was classed as inactive.
